In PubChem BioAssay AID485275 (NMMLSC, 2010):
Among all 330,000 compounds or so, about 1,400 (0.42%) were called active. This is one part of a sample in which actives are shown more often than they occur. A number with no mark means an inactive call.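 The calls were made as follows: active = plate passing quality check with inhibition over a set limit, or well fluorescence over plate mean plus 4 SD; inactive = the rest.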

Experiment: antifungal drug efflux pump blockers, triplex strains – S. cerevisiae, Nile Red, multiplex, primary screen (AID 485275);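 also: Nile Red retained in pooled yeast measured as flow cytometry median fluorescence; 0% = buffer negative control and 100% = Enniatin B positive control; higher means more Nile Red kept so more efflux inhibition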
Conditions: S. cerevisiae Candida pump triplex, at 10 µM, hits give high values
Compound `[2H]C(CCOS(N)(=O)=O)c1ccccc1` (centres undefined) has an inhibition of -0.09%. Compound `COc1cc(Cl)c(C)cc1NC(=O)CSc1nnc(-c2cccnc2)n1Cc1ccco1` has an inhibition of 0.03%. For `CCCCOc1ccc(C(=O)NCC(=O)OCC(=O)c2c(N)n(C)c(=O)n(C)c2=O)cc1`, the inhibition was 0.65% (active). In the case of `CCOC(=O)CNC(=O)CSc1nnnn1-c1cc(C)ccc1C`, the inhibition is reported as 0.92% (active). Work on `COc1cccc(N(CC(=O)NC2CCCC2)C(=O)Cn2nnc(-c3ccc(C)o3)n2)c1` yielded an inhibition of -0.2%. In the case of `CN1CCN(S(=O)(=O)c2ccc(NC(=S)NC(=O)C3CC3)cc2)CC1`, the inhibition is reported as 10.2% (active). Compound `O=c1c2ccccc2oc2nc(C3CCCCC3)n(Cc3ccco3)c(=O)c12` has an inhibition of -0.05%. For `CC12CCC(C(=O)N(c3cccc(Cl)c3)C1=O)C2(C)C` (centres undefined), the inhibition was 10.2% (active). Work on `CCCn1nc(C(=O)NNC(=O)CCOc2ccccc2OCC)c2ccccc2c1=O` yielded an inhibition of -0.08%. `O=C(N/N=C/C=C/c1ccccc1)C1CC1(c1ccccc1)c1ccccc1` (centres undefined) showed an inhibition of -0.21%. In the case of `O=C1CCN(CCc2ccccc2)CCN1CCOc1ccccc1`, the inhibition is reported as -0.09%. `Cc1c(CCO)sc[n+]1CC(=O)OC12CC3CC(CC(C3)C1)C2` showed an inhibition of -0.46%. `CC1CCCC(N2CCN(C(=O)c3ccc(F)cc3)CC2)C1` (centres undefined) showed an inhibition of -0.1%. With `Cc1cc(/C=N/NC(=O)CC2(C)OCCO2)c(C)n1-c1ccc(Cl)c(Cl)c1` the inhibition was 1.6% (active). With `CCN(C(=O)CSc1nnc(-c2ccc(OC(F)F)cc2)n1N)C1CCS(=O)(=O)C1` (centres undefined) the inhibition was 0.02%. For `CC1CCN(C(=O)CCc2nnc3ccc(NCc4ccco4)nn23)CC1`, the inhibition was 0.1%. For `Cc1nc2c(C(=O)NCc3ccc4c(c3)OCO4)c[nH]n2c(=O)c1Cc1ccccc1F`, the inhibition was 0.63% (active). In the case of `O=C(Cc1ccc(Br)cc1)NCCN1CCOCC1`, the inhibition is reported as -0.17%. With `CSc1cccc(NC(=O)C2CCCN2S(=O)(=O)c2ccc3c(c2)CCC(=O)N3)c1` (centres undefined) the inhibition was 0.16%. `Cc1ccc(C(=O)NC(=S)Nc2ccc(N3CCOCC3)cc2)cc1` gave an inhibition of 0%. `Cc1ccc(S(=O)(=O)N(Cc2ccc(Cl)cc2)c2ccccc2C(=O)NCc2cccnc2)cc1` gave an inhibition of 0.08%. Compound `CCCCC(NS(=O)(=O)c1ccc(C)cc1)C(=O)Oc1ccc2c3c(c(=O)oc2c1)CCC3` (centres undefined) has an inhibition of 0.09%. For `Cc1csc(NC(=O)c2ccc(C)s2)n1`, the inhibition was 0.06%. For `CCN(CC)CC(=O)Nc1nn(-c2ccccc2)nc1C(N)=O`, the inhibition was 0.02%. In the case of `COc1cccc(OC)c1C(=O)Nc1sc2c(c1C(N)=O)CCCC2`, the inhibition is reported as -0.23%. For `C=CCC[C@@H](Cc1ccc(F)cc1)C(=O)OC[C@H](Cc1c[nH]c2ccccc12)NC(=O)[C@@H](CC=C)CC(=O)N(CCO)Cc1ccccc1`, the inhibition was 149% (active). Compound `CC(=O)Nc1ccc(S(=O)(=O)NC(C)C(=O)OCCOc2ccc(F)cc2)cc1` (centres undefined) has an inhibition of -0.06%. With `CC(=O)c1ccc(N2CCN(C(=O)C3CCN(S(=O)(=O)c4ccc5c(c4)CC(C)N5C(=O)C4CC4)CC3)CC2)cc1` (centres undefined) the inhibition was 40.5% (active). `O=C(c1ccc(Cl)nc1)N1CCN(S(=O)(=O)c2ccc3c(c2)OCCO3)CC1` showed an inhibition of -0.06%. For `CCOc1ccc(N2C(=O)CN(c3cccc4ccccc34)C2=S)cc1`, the inhibition was -0.04%. Work on `Cc1ccc(-c2nn(-c3ccc(F)cc3)cc2C(=O)NCC(c2cccs2)N2CCOCC2)cc1` (centres undefined) yielded an inhibition of 0.02%. With `CCOC(OCC)c1ccc(/C=C\c2nccc(N)n2)cc1` the inhibition was -0.05%. With `O=C(CNCc1ccc(F)cc1)Nc1ccccc1-c1ccccc1` the inhibition was -0.07%. In the case of `COc1c(C(C)C)oc2cc3oc(=O)ccc3cc12`, the inhibition is reported as 0%. Compound `Cc1ccc(C)c(NC(=O)c2ccc(OC(=O)c3ccco3)cc2)c1` has an inhibition of 0.04%. Work on `CCOCCCn1c(NN)nc2ccccc2c1=O` yielded an inhibition of 0.04%. For `N#C/C(=C/c1ccc(N2CCCCC2)o1)C(=O)NCCc1c[nH]c2ccccc12`, the inhibition was -0.28%. Compound `CCOC(=O)c1c(NC(=S)Nc2ccccc2)sc2c1CCN(C)C2` has an inhibition of -0.02%. In the case of `Cc1cc(C)c2[nH]c(=O)c(C(c3nnnn3Cc3ccc4c(c3)OCO4)N3CCCC3)cc2c1` (centres undefined), the inhibition is reported as 1.06% (active). With `CC1CC(=NNC(=O)C2COc3ccccc3O2)CC(C)(C)C1` (centres undefined) the inhibition was -0.31%. With `CCC1(CC)NC(=O)N(CC(=O)OCC(=O)NC(=O)c2ccccc2)C1=O` the inhibition was 0.07%. Compound `CCOc1ccccc1C1NC(=O)NC(C)=C1C(=O)OCc1ccco1` (centres undefined) has an inhibition of 0.02%. In the case of `O=C(Nc1nccs1)c1cc(S(=O)(=O)N2CCOCC2)c(Cl)cc1Cl`, the inhibition is reported as -0.05%. Compound `Cc1cc(C(=O)NNC(=O)c2cccc(S(=O)(=O)N3CCOCC3)c2)c2ccccc2n1` has an inhibition of 0%. With `Cc1cccc(-n2c(N)c(C(=O)N3CCN(C)CC3)sc2=S)c1` the inhibition was -0.2%. Work on `CC(=O)Nc1ccc(/C(C)=N/NC(=O)CN(c2ccccc2Br)S(C)(=O)=O)cc1` yielded an inhibition of 0.36%. `COCCOC1CCN(C(=O)c2ccc(OC)c(OC3CCN(C(C)C)CC3)c2)CC1` showed an inhibition of -0.1%. With `CSCCC(NS(=O)(=O)c1ccc(C)cc1)C(=O)N1CCCC1` (centres undefined) the inhibition was 1.45% (active). `O=C(N/N=C\c1cc2c(cc1Cl)OCO2)c1ccc(Br)s1` gave an inhibition of 0.06%. Work on `Cc1cccc(CCNC(=O)Cn2ncc3c([nH]c4ccc(C)cc43)c2=O)c1` yielded an inhibition of 0.33%. `CC[C@]1(C(=O)OC)[C@H]2C(=O)N(Cc3ccccc3)C(=O)[C@H]2[C@H]2CN=C(SCc3ccc(Cl)cc3)N21` showed an inhibition of 0.03%. Compound `Cc1ccc(C(=O)Nc2ccc(NC(=O)c3cccs3)cc2)c(C)c1` has an inhibition of 0.18%. With `N#Cc1ccc(CN2CCN(CC(=O)Nc3ccccc3C(=O)NC3CC3)CC2)cc1` the inhibition was 0.14%. `O=C(COc1ccc(Cl)cc1)Nc1ccc2c(c1)OCO2` gave an inhibition of 0.16%. `CCOC(=O)C1CCN(C(c2cc3cc(C)cc(C)c3[nH]c2=O)c2nnnn2C2CCCCC2)CC1` (centres undefined) showed an inhibition of 0.07%. For `O=C(c1cc(-c2ccco2)nc2ccccc12)N(Cc1nnc(-c2ccc(Cl)cc2)o1)C1CC1`, the inhibition was 0.11%. In the case of `CC(C)Cn1c(N)c(C(=O)COC(=O)C2CCCN2C(=O)c2cccs2)c(=O)n(C)c1=O` (centres undefined), the inhibition is reported as 0.07%. For `COc1ccccc1/C=C/C=N/n1c(-c2ccc(Cl)cc2Cl)n[nH]c1=S`, the inhibition was 0.42% (active). `CCc1ccc(/C=N/NC(=O)c2ccc(OC3CCCC3)cc2)s1` gave an inhibition of -0.12%. `O=C(CN1C(=O)c2cccnc2Oc2ccc(Cl)cc21)NCCc1ccccc1` gave an inhibition of -0.23%. For `CN1CCN(Cc2c(C(=O)N3CCc4ccccc4C3)nc3ccc(Cl)cn23)CC1`, the inhibition was 0.16%. With `CCOc1ccc(C2/C(=C(/O)c3ccc4c(c3)CC(C)O4)C(=O)C(=O)N2CCCn2ccnc2)cc1` (centres undefined) the inhibition was 4.24% (active). For `COc1ccccc1CSc1ncc(-c2ccc([N+](=O)[O-])cc2)[nH]1`, the inhibition was 18.3% (active). For `COc1ccc2sc(-c3ccccc3OC)c(-c3ccc(OCCN4CCCC4)cc3)c2c1`, the inhibition was 198% (active). For `O=C(c1ccc(F)cc1)N1CCC(n2nnc3ccccc32)CC1`, the inhibition was -0.14%. In the case of `C[n+]1ccc(/C=C/c2c[nH]c3ccccc23)cc1`, the inhibition is reported as 2.57% (active). Compound `CCn1c(SCC(=O)N/N=C/c2ccccc2OCC(=O)O)nnc1-c1ccc(C(C)(C)C)cc1` has an inhibition of 0.05%. `CCOc1ccc(NC(=O)CN(C)C(=O)COc2cccc(CC)c2)cc1OCC` gave an inhibition of 0.06%. In the case of `O=C(/C=C/c1c(Cl)cccc1Cl)NCc1ccccc1`, the inhibition is reported as 24.9% (active). For `CC(/C=C/c1ccco1)=N/NC(=O)C1COc2ccccc2O1` (centres undefined), the inhibition was 0.12%. `Fc1ccccc1C(c1nnnn1Cc1ccc2c(c1)OCO2)N1CCN(Cc2ccccc2)CC1` (centres undefined) showed an inhibition of -0.02%. `O=C(CN(c1cccc(Cl)c1)S(=O)(=O)c1ccccc1)NN=C1CCCC1` showed an inhibition of 0.07%. Work on `COc1ccc(N(CC(=O)NCC2CCCO2)C(=O)CCC(=O)Nc2nccs2)c(OC)c1` (centres undefined) yielded an inhibition of 0.02%. `CCC(Cc1ccccc1)NS(=O)(=O)c1ccc2c(c1)NC(=O)CS2` (centres undefined) gave an inhibition of -0.01%. `Cc1ccccc1Nc1nc(-c2cccnc2)cs1` showed an inhibition of 0.3%. For `Cc1ccc(C(=O)NCC(=O)OCc2nnc(-c3ccccc3)o2)cc1`, the inhibition was 0.08%. Compound `CCn1c(=O)c(C(=O)NCc2ccc3c(c2)OCO3)c(O)c2ccccc21` has an inhibition of -0.11%. `COc1ccc(CCNS(=O)(=O)c2cn(C)nc2C)cc1` showed an inhibition of -0.02%. With `Cc1ccc(-n2c(SCC(=O)Nc3ncc(Cl)cc3Cl)nc3ccccc32)cc1` the inhibition was 0.75%. Compound `Cc1cccc(N2CCN(C(=O)CCS(=O)(=O)c3ccc4c(c3)NC(=O)C(C)S4)CC2)c1C` (centres undefined) has an inhibition of -0.07%. For `O=C(Cc1ccc(Br)cc1)N1CCN(c2ccccn2)CC1`, the inhibition was 11.1% (active). In the case of `COc1ccc(C2/C(=C(/O)c3ccc4c(c3)CC(C)O4)C(=O)C(=O)N2Cc2ccncc2)cc1` (centres undefined), the inhibition is reported as 0.59%. With `Cc1ccc(Cn2c(C)nc3c(c2=O)c2nc4ccccc4nc2n3Cc2ccco2)cc1` the inhibition was 0.94% (active). In the case of `COc1ccc(C(=O)NC(=S)Nc2ccc(N3CCCC3)cc2)cc1OC`, the inhibition is reported as 6.65% (active). With `COc1ccc(/C=C(\C#N)c2c[nH]c3ccccc23)cc1` the inhibition was 0.35%. `COC(=O)c1ccc2c(c1)S(=O)(=O)NC(=NCCCN1CCOCC1)S2` showed an inhibition of 0%. Work on `O=C1c2ccccc2[C@@H]2C[C@@H](O)[C@H](Nc3ccccc3Cl)CCN12` yielded an inhibition of 0.16%. With `COc1ccc(C(=O)NC2CC(C)(C)Cc3c2cnn3-c2ccccc2)c(OC)c1` (centres undefined) the inhibition was 1.15% (active). For `COc1ccc(C2=NN(C(=O)c3ccccc3C(=O)O)C(c3ccccc3O)C2)cc1` (centres undefined), the inhibition was -0.05%. For `S=c1[nH]nc(-c2ccncc2)n1/N=C/c1ccccc1Cl`, the inhibition was 0.13%. With `O=C(CCCN1C(=O)CSc2ncccc21)N1CCN(c2cccc(C(F)(F)F)c2)CC1` the inhibition was 0.01%. `O=C1CC(NNc2ccccc2)C(=O)N1c1cccc(Cl)c1` (centres undefined) gave an inhibition of 0.07%. Compound `CCOC(=O)CNC(=O)/C=C/c1c(Cl)cccc1Cl` has an inhibition of -1.16%. With `O=C(NCc1nnc(SCC(=O)N2CCCCCC2)o1)c1ccc(F)cc1` the inhibition was -0.18%.
